Experimental data as given in PubChem BioAssay (NCATS).
Results filed as inconclusive are left out. Calls of active or inactive are those of the source. Calls follow the shape of the dose curve; as a rule, active = well fitted inhibition curve with a large enough effect; inconclusive = small, poorly fitted or top-dose-only effect; inactive = flat fitted curve, though single readings scatter.

test system: Zika virus NS2B-NS3 protease; assay: Primary screen GU AMC qHTS for Zika virus inhibitors (AID 1347154); settings: Zika NS2B-NS3 unlinked protease, AMC fluorogenic substrate; series mostly up to 54.1 µM; activity change, negative = inhibition: at the top concentration;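 also: 0% = no-inhibitor control and -100% = no-enzyme control; nearly all actives have a fitted effect of over 70% in size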
Summary of the method: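 Unlinked Zika NS2B hydrophilic domain–NS3 protease complex at 25 nM in 10 mM Tris-HCl pH 8.0, 0.01% Tween 20, with an AMC peptide substrate. Fluorescence change (340/450 nm) over 15 min at room temperature, normalized to controls, fitted to 4-parameter Hill.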

SMILES | activity change, negative = inhibition | Potency
N#Cc1c(NC(=O)c2cccc3ccccc23)sc2c1CCCC2 | 6.35% (inactive) | 
NC(=NCCCCCCN=C(N)N=C(N)Nc1ccc(Cl)cc1)N=C(N)Nc1ccc(Cl)cc1 |  | inactive
CN1C(C(=O)Nc2ccccn2)=C(O)c2sc(Cl)cc2S1(=O)=O | -6.17% (inactive) | 
OCc1ccccc1O[C@@H]1O[C@H](CO)[C@H](O)[C@H](O)[C@H]1O | 6.85% (inactive) | 
C[C@H](CCC(=O)O)[C@H]1CC[C@H]2[C@@H]3[C@H](O)C[C@@H]4C[C@H](O)CC[C@]4(C)[C@@H]3CC[C@]12C | -12.8% (inactive) | 
C[C@H]1O[C@H](O[C@H]2[C@H](O)[C@@H](O)[C@@H](O[C@H]3[C@H](O)[C@@H](O)C(O)O[C@H]3CO)O[C@H]2CO)[C@H](O)[C@@H](O)[C@H]1N[C@H]1C=C(CO)[C@@H](O)[C@H](O)[C@@H]1O (some centres undefined) | 0.311% (inactive) | 
CC(C)(O)[C@H]1CC[C@@](C)([C@H]2[C@@H](O)C[C@@]3(C)[C@@H]4C[C@H](O[C@@H]5O[C@H](CO)[C@@H](O)[C@H](O)[C@@H]5O)[C@H]5C(C)(C)[C@@H](O[C@@H]6OC[C@@H](O)[C@H](O)[C@@H]6O)CC[C@@]56C[C@@]46CC[C@]23C)O1 | -13.9% (inactive) | 
NC(=O)c1cccc(-c2cccc(OC(=O)NC3CCCCC3)c2)c1 | 6.33% (inactive) | 
Cc1cc(-c2nnc3n2CCCCC3)c(C)n1-c1ccccc1 | -3.36% (inactive) | 
C[C@@H]1C(=O)O[C@H]2CC34[C@H]5C[C@@H](C(C)(C)C)C36[C@H](OC(=O)[C@@H]6O)O[C@@]4(C(=O)O5)[C@]21O (some centres undefined) | 16.7% (inactive) | 
COc1cc([C@@H]2c3cc4c(cc3[C@@H](O[C@@H]3O[C@@H]5CO[C@@H](c6cccs6)O[C@@H]5[C@H](O)[C@@H]3O)[C@H]3COC(=O)[C@H]23)OCO4)cc(OC)c1O | 12.1% (inactive) | 
Cn1cc(CNCC2CCN(c3ncc(C(=O)NO)cn3)CC2)c2ccccc21 | 2.76% (inactive) | 
C=CC(=O)Nc1cccc(Nc2nc(NC3CCC(N(C)C)CC3)nc3c2ncn3C(C)C)c1 (centres undefined) | 1.64% (inactive) | 
COc1cc2c(cc1O)CCC1C2CC[C@@]2(C)C1CC[C@@H]2O (some centres undefined) | 4.85% (inactive) | 
OC[C@@H](O)[C@@H](O)[C@H](O)[C@@H](O)CO | 16.4% (inactive) | 
C[C@H](NC(=O)[C@@H](O)c1cc(F)cc(F)c1)C(=O)N[C@@H]1C(=O)N(C)c2ccccc2-c2ccccc21 | 0.499% (inactive) | 
Cc1cc(O)c2c(c1)C(=O)c1cccc(O)c1C2=O | 6.61% (inactive) | 

SMILES | activity change, negative = inhibition | Potency
CC(=O)O[C@]1(C(C)=O)CC[C@H]2[C@@H]3C=C(C)C4=CC(=O)CC[C@]4(C)[C@@H]3CC[C@@]21C | 0.685% (inactive) | 
CCOC(=O)N1CCN([N+]([O-])=NOc2ccc([N+](=O)[O-])cc2C#N)CC1 | 2.48% (inactive) | 
CCn1c(=O)c2c(nc(C=Cc3ccc(OC)c(OC)c3)n2C)n(CC)c1=O | -2.68% (inactive) | 
CC(=O)OC[C@@H]1O[C@@H](n2ccc(=O)[nH]c2=O)[C@H](OC(C)=O)[C@H]1OC(C)=O | -2.76% (inactive) | 
CCOC(=O)C=C[C@H](C[C@@H]1CCNC1=O)NC(=O)[C@@H](CC(=O)[C@@H](NC(=O)c1cc(C)on1)C(C)C)Cc1ccc(F)cc1 | 4.98% (inactive) | 
Cc1nc(NC(=O)N2CCC[C@@H]2C(N)=O)sc1-c1ccnc(C(C)(C)C(F)(F)F)c1 | -10.5% (inactive) | 
COc1cc2c(Nc3ccc(Cl)c(Cl)c3F)ncnc2cc1OCC1C[C@@H]2CN(C)C[C@H]2C1 | -1.3% (inactive) | 
O=C(CCCCCCC(=O)Nc1cccnc1)NO | 0.587% (inactive) | 
O=C(O)C(=O)Nc1cccc(C2=NN=N[N]2)c1 | -2.58% (inactive) | 
CON=C(C(=O)N[C@@H]1C(=O)N2C(C(=O)O)=C(CSC(=O)c3ccco3)CS[C@H]12)c1csc(N)n1 | -4.45% (inactive) | 
C=CCNC1=C2C[C@@H](C)C[C@H](OC)[C@@H](O)[C@@H](C)C=C(C)[C@H](OC(N)=O)[C@@H](OC)C=CC=C(C)C(=O)NC(=CC1=O)C2=O | -9.23% (inactive) | 
N#CC(=C(N)Sc1ccc(N)cc1)c1ccccc1C(F)(F)F | -2.86% (inactive) | 
C[C@]12C=CC(=O)N[C@@H]1CC[C@H]1[C@H]3CC[C@@H](C(=O)Nc4cc(C(F)(F)F)ccc4C(F)(F)F)[C@@]3(C)CC[C@@H]12 | -4.03% (inactive) | 
C[C@@]12C(=O)OC(=O)[C@@]1(C)C1CCC2O1 | 3.55% (inactive) | 
CC(N[C@H]1CCCC[C@H]1NC(=O)c1ccc(Cl)cc1)c1cccc2ccccc12 (some centres undefined) | -1.14% (inactive) | 
N#Cc1cc(NC(=O)Nc2nnc(-c3ccncc3)s2)ccc1-c1cn[nH]c1 | -8.5% (inactive) | 
CC(C)(O)CC[C@@H](O)[C@](C)(O)[C@H]1CC[C@@]2(O)C3=CC(=O)[C@@H]4C[C@@H](O)[C@@H](O)C[C@]4(C)[C@@H]3CC[C@]12C | 2.63% (inactive) | 
